The values that follow come from PubChem BioAssay.

Assay [1] has as its system Wnt5a (protein binding on small-molecule microarray). Nature of the assay: Wnt5a binders on small-molecule microarray, primary screen, biophysical, 635/667 nm fluorescence (AID 1142).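 Further: fluorescence read at 667 nm with signal to noise per printed feature.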 The settings on record: 635 nm fluorescence, higher = more signal.
Assay [2] can be described thus: cell viability in Huh7 cells, primary screen, cytotoxicity control for HCV replication inhibitor project, CellTiter-Glo luminescence, basal, 48 h (AID 1143).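 Further: Huh7 hepatoma cells carrying a hepatitis C replication reporter with no stimulus; test concentration not given here.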 The note with it: Huh7 HCV replicon, higher = more signal, called active from +8 up or from −8 down. A general note: In ATP-based viability assays light output follows the ATP content of the culture.
Assay [3] can be described thus: P. aeruginosa biofilm formation inhibitors, primary screen, PAO1 strain, BacTiter-Glo luminescence, LB-PBS (AID 1144). The note with it: 12 h, higher = more signal.
Assay [4] is described as follows: CREB reporter modulators without forskolin, primary screen, cell-based, PC12, CRE-LacZ reporter, unstimulated (AID 1145). The note with it: no forskolin, luminescence, 4.5 h, higher = more signal, called active from +8 up or from −8 down.
Assay [5] is described as follows: CREB reporter modulators under forskolin, primary screen, cell-based, PC12, CRE-LacZ reporter, forskolin-stimulated (AID 1146).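 Further: PC12 cells with 6xCRE LacZ reporter stimulated by forskolin 10 µM; beta-galactosidase reporter signal reflecting CREB driven transcription.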 The settings on record: luminescence, 4.5 h, higher = more signal, called active from +8 up or from −8 down.
The target in assay [6] is Streptavidin (Streptomyces avidinii) (UniProt P22629). Nature of the assay: streptavidin binders on small-molecule microarray, primary screen, artefact control for SMM compound annotation, biophysical, 635/667 nm fluorescence (AID 1147).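 Further: signal reflects streptavidin binding to arrayed compounds as a control protein.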 The note with it: streptavidin binding, higher = more signal.
Assay [7] in a line: small-molecule binders of probe aInhba, primary screen, biochemical, small-molecule microarray, 635/667 nm fluorescence (AID 1148).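 Further: score merges 667nm spot fluorescence with signal-to-noise for antibody binding to printed compounds.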 The note with it: higher = more signal.
Assay [8] concerns the target Torsin-1A (Homo sapiens) (UniProt O14656). The assay is described as follows: torsin A binders from cell lysate, primary screen, small-molecule microarray, wild-type, 635/667 nm (AID 1149). The settings on record: COS7 hTOR1A-WT lysate, 635 nm fluorescence, higher = more signal.
The target is the same in assay [9]. The assay is described as follows: small-molecule binders of mutant TOR1A in lysate, primary screen, cell lysate, small-molecule microarray, COS7 lysate, 635/667 nm fluorescence (AID 1150).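 Further: score pools 667 nm emission and signal to noise measuring lysate protein binding.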 The settings on record: COS7 hTOR1A mutant lysate, 635 nm fluorescence, higher = more signal.
Assay [10] deals with Sonic hedgehog protein (Shh). Nature of the assay: small-molecule binders of Shh protein, primary screen, biochemical, small-molecule microarray, 635/667 nm fluorescence (AID 1151).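 Further: Shh protein binding to compounds spotted on small-molecule microarray slides; score combines spot fluorescence intensity with signal-to-noise across triplicate slides.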 The settings on record: small-molecule microarray binding, 635 nm fluorescence; higher = more signal.
The nature of assay [11]: E. coli DRC41 culture turbidity changes, primary screen, E. coli filamentation inducer project, strain DRC41, OD650, 48 h (AID 1152).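 Further: E. coli MC1000 strain DRC41 lacking acrAB efflux pump and sulA.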 The settings on record: E. coli DRC41 (acrAB sulA), higher = more signal, called active from +8 up or from −8 down.
The nature of assay [12]: small-molecule binders of probe aLefty1, primary screen, biochemical, small-molecule microarray, 635/667 nm fluorescence (AID 1153).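 Further: score merges spot fluorescence with signal-to-noise ratio from the scanned slide images.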 The settings on record: higher = more signal.
Assay [13] can be described thus: PSAC antagonists in infected red cells, primary screen, cell-based, P. falciparum Indochina, OD700, 1 h (AID 1154). The settings on record: P. falciparum Indochina infected RBC osmotic lysis, higher = more signal, called active from +8 up or from −8 down.
The nature of assay [14]: PSAC antagonists in infected red cells, primary screen, cell-based, P. falciparum Indochina, OD700, 2 h (AID 1155).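 Further: lysis reports solute entry through the parasite surface anion channel PSAC; channel blockers reduce lysis of infected cells.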 The settings on record: P. falciparum Indochina infected erythrocytes, osmotic lysis OD700; higher = more signal, called active from +8 up or from −8 down.
The nature of assay [15]: osmotic lysis modulators in infected erythrocytes, primary screen, PSAC antagonist project, cell-based, P. falciparum Indochina, OD700, 3 h (AID 1156). The settings on record: higher = more signal, called active from +8 up or from −8 down.
Assay [16] can be described thus: PSAC antagonists in infected red cells, primary screen, cell-based, P. falciparum Indochina, OD700, 18 h (AID 1157). The settings on record: P. falciparum Indochina infected erythrocytes, osmotic lysis OD700, 18 h; higher = more signal, called active from +8 up or from −8 down.
Assay [17] can be described thus: modulators of S6 phosphorylation in cells, primary screen, cell-based, A549, cytoblot, luminescence, serum-stimulated (AID 1158).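 Further: serum-stimulated A549 lung adenocarcinoma cells; signal is phosphorylated S6 detected by cytoblot immunostaining with HRP secondary.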 The note with it: A549 phospho-S6 cytoblot, 5 h, higher = more signal.
Assay [18] addresses NADPH oxidase 2 (Homo sapiens) (UniProt P04839). The assay is described as follows: NOX2-dependent H2O2 signal modulators, primary screen, NOX inhibitor project, cell-based, HEK293-NOX2, PMA-stimulated, Amplex Red fluorescence (AID 1159). Further: test concentration not given here. The settings on record: 45 min, higher = more signal, called active from +8 up or from −8 down.
Assay [19] addresses NADPH oxidase 4 (Homo sapiens) (UniProt Q9NPH5). Nature of the assay: NOX4-dependent H2O2 signal modulators, primary screen, NOX inhibitor project, cell-based, HEK293-NOX4, tetracycline-induced, Amplex Red fluorescence (AID 1160). The settings on record: 45 min, higher = more signal, called active from +8 up or from −8 down.
Assay [20] addresses NADPH oxidase 5 (Homo sapiens) (UniProt Q96PH1). The assay is described as follows: NOX5-dependent H2O2 signal modulators, primary screen, NOX inhibitor project, cell-based, HEK293-NOX5, Amplex Red fluorescence (AID 1161). The settings on record: HEK293-NOX5, ionomycin, 45 min, higher = more signal.

Activity calls are given as the source filed them. Unless noted, how the calls were made is not given here.

Chain of Streptavidin (Streptomyces avidinii) (P22629 whole entry, looked up): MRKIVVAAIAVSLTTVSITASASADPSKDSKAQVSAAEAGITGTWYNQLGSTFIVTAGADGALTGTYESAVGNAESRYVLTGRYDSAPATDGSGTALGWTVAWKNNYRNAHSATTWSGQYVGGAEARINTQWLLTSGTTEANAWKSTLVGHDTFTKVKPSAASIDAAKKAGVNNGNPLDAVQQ
Chain of NADPH oxidase 4 (Homo sapiens) (Q9NPH5 whole entry, looked up): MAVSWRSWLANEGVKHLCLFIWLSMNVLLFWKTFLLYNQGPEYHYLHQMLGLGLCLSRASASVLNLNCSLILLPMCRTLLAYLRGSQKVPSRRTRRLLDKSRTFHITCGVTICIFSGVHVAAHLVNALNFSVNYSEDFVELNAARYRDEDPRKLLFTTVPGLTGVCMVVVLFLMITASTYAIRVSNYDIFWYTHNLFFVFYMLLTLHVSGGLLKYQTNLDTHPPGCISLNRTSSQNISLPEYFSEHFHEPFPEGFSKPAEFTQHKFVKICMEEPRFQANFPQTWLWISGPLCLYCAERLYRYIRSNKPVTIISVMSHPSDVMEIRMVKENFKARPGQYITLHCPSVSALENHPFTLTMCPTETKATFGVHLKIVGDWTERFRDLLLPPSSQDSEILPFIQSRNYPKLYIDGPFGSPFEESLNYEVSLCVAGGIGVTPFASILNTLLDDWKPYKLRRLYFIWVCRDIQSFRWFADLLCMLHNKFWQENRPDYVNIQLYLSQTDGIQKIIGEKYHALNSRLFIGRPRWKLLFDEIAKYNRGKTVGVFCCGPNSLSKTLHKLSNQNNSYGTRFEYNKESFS
Chain of NADPH oxidase 2 (Homo sapiens) (P04839 whole entry, looked up): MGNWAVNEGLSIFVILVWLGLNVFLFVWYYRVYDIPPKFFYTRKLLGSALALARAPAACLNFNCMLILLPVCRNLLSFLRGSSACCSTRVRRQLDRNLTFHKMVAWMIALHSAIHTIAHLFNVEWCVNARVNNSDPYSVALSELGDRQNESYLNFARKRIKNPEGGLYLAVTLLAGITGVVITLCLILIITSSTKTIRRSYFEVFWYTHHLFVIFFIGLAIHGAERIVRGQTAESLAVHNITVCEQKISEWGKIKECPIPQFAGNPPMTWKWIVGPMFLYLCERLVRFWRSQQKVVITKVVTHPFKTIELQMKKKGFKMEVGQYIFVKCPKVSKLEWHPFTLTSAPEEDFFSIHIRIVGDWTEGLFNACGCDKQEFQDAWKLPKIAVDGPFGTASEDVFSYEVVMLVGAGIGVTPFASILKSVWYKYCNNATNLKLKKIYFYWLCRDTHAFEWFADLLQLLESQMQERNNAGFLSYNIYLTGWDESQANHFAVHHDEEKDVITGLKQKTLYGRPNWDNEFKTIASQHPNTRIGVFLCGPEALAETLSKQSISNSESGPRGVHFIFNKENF
Chain of NADPH oxidase 5 (Homo sapiens) (Q96PH1 whole entry, looked up): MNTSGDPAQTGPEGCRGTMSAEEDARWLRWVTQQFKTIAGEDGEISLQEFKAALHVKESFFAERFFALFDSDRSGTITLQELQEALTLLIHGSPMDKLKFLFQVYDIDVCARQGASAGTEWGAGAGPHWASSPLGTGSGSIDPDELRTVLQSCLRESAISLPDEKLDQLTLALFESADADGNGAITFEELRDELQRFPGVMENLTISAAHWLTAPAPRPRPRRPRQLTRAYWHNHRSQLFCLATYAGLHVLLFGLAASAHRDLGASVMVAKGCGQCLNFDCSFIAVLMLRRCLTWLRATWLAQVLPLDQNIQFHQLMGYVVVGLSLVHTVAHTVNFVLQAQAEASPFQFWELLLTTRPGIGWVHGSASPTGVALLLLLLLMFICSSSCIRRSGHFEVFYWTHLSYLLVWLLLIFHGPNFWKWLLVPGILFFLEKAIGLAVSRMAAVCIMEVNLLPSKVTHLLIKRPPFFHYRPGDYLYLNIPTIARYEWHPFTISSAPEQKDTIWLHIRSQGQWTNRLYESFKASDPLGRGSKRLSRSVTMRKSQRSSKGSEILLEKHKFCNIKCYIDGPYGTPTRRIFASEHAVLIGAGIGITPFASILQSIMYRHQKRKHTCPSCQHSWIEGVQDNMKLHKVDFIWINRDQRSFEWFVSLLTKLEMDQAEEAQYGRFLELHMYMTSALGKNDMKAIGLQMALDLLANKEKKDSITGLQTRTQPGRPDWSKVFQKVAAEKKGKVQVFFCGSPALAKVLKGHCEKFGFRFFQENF
Chain of Torsin-1A (Homo sapiens) (O14656 whole entry, looked up): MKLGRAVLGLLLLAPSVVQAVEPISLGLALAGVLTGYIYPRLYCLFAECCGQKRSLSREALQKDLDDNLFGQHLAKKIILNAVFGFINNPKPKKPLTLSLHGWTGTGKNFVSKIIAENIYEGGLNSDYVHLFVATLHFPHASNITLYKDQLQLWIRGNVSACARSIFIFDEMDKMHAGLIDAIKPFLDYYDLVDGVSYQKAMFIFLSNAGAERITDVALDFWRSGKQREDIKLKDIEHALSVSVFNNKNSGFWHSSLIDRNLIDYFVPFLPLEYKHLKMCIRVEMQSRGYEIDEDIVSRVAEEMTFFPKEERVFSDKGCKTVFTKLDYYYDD

Take `COC(=O)C1=CC(CCCO)=CC(C2CC2)N(C)C=C1C(=O)OC` (stereo not given): the composite z-score in [1] was 0.0676; in assay [6], -0.326; in [7], -0.152; with Torsin-1A (Homo sapiens) [8], 0.564; with Torsin-1A (Homo sapiens) [9], 0.289; in assay [10] it was -0.526. The composite z-score in assay [12] was -0.35. Further, the z-score is -2.82 (inactive) in assay [2]; -1.59 (inactive) in assay [3]; -0.581 (inactive) in assay [4]; 0.214 (inactive) in [5]; 1.22 (inactive) in assay [11]; 0.731 (inactive) in assay [13]. The z-score is -0.59 (inactive) in [14]; 0.482 (inactive) in assay [15]; -1.41 (inactive) in [16]; 1.83 in assay [17]; -0.463 (inactive) in assay [18]; -0.122 (inactive) in [19]. The z-score in assay [20] is 0.663.

As for `C=C(COC)/C(=C/C[C@H](OC(C)=O)c1ccc(OCCO)cc1)c1cc(C(=O)OC)ccc1OC`, the composite z-score in assay [1] was 0.39; in [6], -0.313; in assay [7] it was 0.0566; in the assay with Torsin-1A (Homo sapiens) [8], 2.01; with Torsin-1A (Homo sapiens) [9], 0.524; in assay [10], 1.92. Further, in assay [12], the composite z-score was 0.188. Further, the z-score in assay [2] was -0.519 (inactive); in [3], -0.339 (inactive); in assay [4], 13.8 (active); in [5], 0.696 (inactive); in assay [11] it was 1.28 (inactive); in assay [13], 24.8 (active). Further, the z-score in assay [14] is 7.54 (inactive); in [15], 2.08 (inactive); in assay [16], 1.14 (inactive); in assay [17] it was 0.497; in assay [18], 1.6 (inactive); in [19], 1.03 (inactive). For the same molecule, in assay [20], the z-score is -1.34.

Regarding `C=CCNC(=O)[C@H]1[C@@H]2C(=O)O[C@@H](c3ccccc3)[C@@H](c3ccccc3)N2[C@@H](c2ccc(O)cc2)[C@]12C(=O)N(C(=O)OCCOC)c1ccccc12`, the composite z-score in assay [1] is 0.381; in assay [6] it was -0.0654; in [7] it was 0.122; in the assay with Torsin-1A (Homo sapiens) [8], 0.265; with Torsin-1A (Homo sapiens) [9], 1.02; in assay [10], 1.11. The composite z-score in [12] is -0.514. Besides, the z-score was -2.03 (inactive) in [2]; 0.309 (inactive) in assay [3]; 0.128 (inactive) in assay [4]; 5.62 (inactive) in assay [5]; -0.0476 (inactive) in assay [11]; 1.97 (inactive) in assay [13]. Also, the z-score was 0.481 (inactive) in [14]; 1.77 (inactive) in [15]; 0.148 (inactive) in assay [16]; -0.233 in assay [17]; 0.974 (inactive) in assay [18]; -0.168 (inactive) in assay [19]. Besides, in assay [20], the z-score worked out at 0.605.

For `COC(=O)[C@@]1(Cc2ccccc2)[C@H]2c3cc(C(=O)N(C)C)n(Cc4c(CO)[nH]cc(C)c4=O)c3C[C@H]2CN1C(=O)c1ccccc1`, the composite z-score in assay [1] is 0.259; in assay [6], 0.0174; in [7], -0.0963; in the assay with Torsin-1A (Homo sapiens) [8], 0.376; in the assay with Torsin-1A (Homo sapiens) [9] it was 0.478; in assay [10], -0.842. This molecule displayed a composite z-score in assay [12] of 0.0004. Further, the z-score in assay [2] is 0.229 (inactive); in [3], 0.268 (inactive); in assay [4], -0.568 (inactive); in assay [5], 0.977 (inactive); in assay [11] it was -1.16 (inactive); in [13], 0.758 (inactive). Moreover, the z-score in assay [14] is -0.16 (inactive); in assay [15], 0.338 (inactive); in assay [16] it was 0.248 (inactive); in assay [17], -0.482; in assay [18], 0.495 (inactive); in assay [19], 0.334 (inactive). In [20], this molecule gave a z-score of -1.91.

In the case of `COC(=O)c1c2oc(c1C(=O)OC)C(=O)N(Cc1ccccc1)Cc1cn(nn1)C[C@H](Cc1ccccc1)NC(=O)N[C@H](CO)CC2`, the composite z-score in [1] is 0.131; in [6], -0.25; in assay [7], -0.154; in the assay with Torsin-1A (Homo sapiens) [8], -0.0053; with Torsin-1A (Homo sapiens) [9], 0.218; in [10], 0.346. For the same molecule, the composite z-score in assay [12] is -0.0942. For the same molecule, the z-score was -1.84 (inactive) in [2]; -1.12 (inactive) in assay [3]; 0.964 (inactive) in assay [4]; -1.16 (inactive) in assay [5]; 0.959 (inactive) in assay [11]; 1.67 (inactive) in assay [13]. Also, the z-score in [14] is 0.393 (inactive); in [15], -0.252 (inactive); in [16] it was 0.213 (inactive); in [17] it was 1.18; in assay [18], -1.13 (inactive); in [19], 1.06 (inactive). In [20], the z-score was -0.397.

For the molecule `[N-]=[N+]=NCc1ccccc1C[C@@]1(C(=O)N2CCOCC2)N=C(c2ccc(OCCCO)cc2)O[C@@H]1c1ccccc1`, the composite z-score in assay [1] was 0.464; in assay [6] it was 1.35; in assay [7], 0.0589; with Torsin-1A (Homo sapiens) [8], 1.19; with Torsin-1A (Homo sapiens) [9], 1.31; in [10], -0.796. In assay [12], this molecule returned a composite z-score of 0.276. The z-score is -5.68 (inactive) in assay [2]; -0.244 (inactive) in [3]; 0.922 (inactive) in [4]; -0.951 (inactive) in [5]; 0.083 (inactive) in assay [11]; 27 (active) in assay [13]. Moreover, the z-score in [14] was 17.1 (active); in [15] it was 2.37 (inactive); in [16], 0.889 (inactive); in [17], 2.41; in assay [18], -4.45 (inactive); in assay [19] it was -1.12 (inactive). This molecule also returned a z-score in assay [20] of -2.14.

As to `COCCOC(=O)N1C(=O)[C@@]2(c3cc(C#CCC(C(=O)OC)C(=O)OC)ccc31)[C@H](C(=O)N1CCc3cc(OC)c(OC)cc3C1)[C@H]1C(=O)O[C@H](c3ccccc3)[C@H](c3ccccc3)N1[C@@H]2c1ccc(OCCO)cc1`, the composite z-score in [1] was 0.587; in assay [6], 0.523; in assay [7], 0.19; with Torsin-1A (Homo sapiens) [8], 0.817; in the assay with Torsin-1A (Homo sapiens) [9], 0.914; in assay [10], 1.73. In assay [12], this molecule registered a composite z-score of 0.54. In addition, the z-score in assay [2] was -0.0887 (inactive); in assay [3], -0.442 (inactive); in [4], 0.0653 (inactive); in assay [5], -0.333 (inactive); in [11], -0.763 (inactive); in assay [13] it was 9.36 (active). Besides, the z-score in assay [14] was 2.73 (inactive); in [15], 0.57 (inactive); in assay [16], 1.67 (inactive); in assay [17] it was -0.37; in assay [18], 1.98 (inactive); in assay [19], 1.19 (inactive). In addition, the z-score in assay [20] worked out at 1.42.

On to `C=C[C@@H](COC(C)=O)N(C(=O)OC(C)(C)C)S(=O)(=O)c1ccc(Br)cc1`, for which the composite z-score in [1] was 0.423; in [6], 0.802; in assay [7] it was -0.231; with Torsin-1A (Homo sapiens) [8], 0.814; with Torsin-1A (Homo sapiens) [9], 0.559; in [10], 2.16. The composite z-score in assay [12] was -0.105. The z-score in assay [2] was -0.284 (inactive); in assay [3] it was 1.01 (inactive); in [4], 0.391 (inactive); in assay [5], -0.739 (inactive); in assay [11], 0.336 (inactive); in [13] it was 0.478 (inactive). Moreover, the z-score is -0.145 (inactive) in [14]; 0.14 (inactive) in assay [15]; 0.0566 (inactive) in assay [16]; -0.178 in [17]; -1.47 (inactive) in assay [18]; -0.744 (inactive) in [19]. The molecule also registered a z-score in assay [20] of -1.23.
